D1 potentiator – Potentiators of Human D1 Dopamine Receptor: qHTS; D(1A) dopamine receptor (Homo sapiens), P21728; AID 504651, 2011; HEK293 TREx D1 cells, calcium flux, dopamine EC20 potentiation; actives 0.036% (n = 360,000); potentiation, % at 10 µM; in the data active means potentiation above about 30%; further: 0% is about no effect
TRHR PAM – qHTS for Small Molecule Agonists and Allosteric Enhancers of Human TRH Receptor: Primary Screen for Enhancers. actives 0.66% (n = 360,000). Thyrotropin-releasing hormone receptor (Homo sapiens), P34981. TRHR cells, fluo-8 calcium fluorescence, EC20 TRH enhancement. enhancement, % at 2 µM; in the data active means enhancement above about 30%; further: 0% is about no effect
Target sequence (P34981 whole entry, looked up): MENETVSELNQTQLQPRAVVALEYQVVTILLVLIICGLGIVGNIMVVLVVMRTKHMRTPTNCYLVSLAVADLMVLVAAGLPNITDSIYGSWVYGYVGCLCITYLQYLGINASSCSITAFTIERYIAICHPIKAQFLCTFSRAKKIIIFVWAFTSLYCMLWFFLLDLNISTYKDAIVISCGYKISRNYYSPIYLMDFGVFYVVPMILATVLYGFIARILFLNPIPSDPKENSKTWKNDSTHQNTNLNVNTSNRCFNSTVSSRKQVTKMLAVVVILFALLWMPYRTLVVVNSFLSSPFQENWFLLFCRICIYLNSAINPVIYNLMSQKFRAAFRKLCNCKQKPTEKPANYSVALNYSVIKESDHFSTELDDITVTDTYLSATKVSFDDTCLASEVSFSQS
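TRHR-expressing cells loaded with fluo-8 calcium dye were read kinetically (ex 480/em 530) during compound addition, then stimulated with an EC20 of TRH (10 nM final). Enhancement of the Gq-mediated intracellular calcium response was scored.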
TRHR agonist – qHTS for Small Molecule Agonists and Allosteric Enhancers of Human TRH Receptor: Primary Screen for Agonists | Thyrotropin-releasing hormone receptor (Homo sapiens), P34981 | TRHR cells, calcium flux fluo-8, FDSS agonist mode | activation, % at 2 µM | actives 0.18% (n = 360,000) | AID 493084, 2011; further: 0% is about no effect
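In this calcium-flux screen, cells bearing human TRHR are dye-loaded with fluo-8, baselined for 10 cycles, then exposed to library compounds; positive kinetic calcium responses during the agonist phase mark hits, with TRH as control.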
D1 antag – Antagonist of Human D 1 Dopamine Receptor: qHTS | D(1A) dopamine receptor (Homo sapiens), P21728 | HEK293 TREx D1 cells, calcium flux, dopamine EC80; hits give low values | activity change, negative = inhibition, % at 10 µM | actives 3.2% (n = 360,000); in the data active means activity change below about -30%; further: on the % scale 0 is the no-effect control and ±100 the full control effect
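Allosteric or orthosteric antagonism assessed as attenuation of the calcium response to EC80 dopamine, added 180 s after compound, in induced HEK293 Trex D1 cells loaded with no-wash calcium dye.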
D1 agonist – Allosteric Agonists of the Human D1 Dopamine Receptor: qHTS; D(1A) dopamine receptor (Homo sapiens), P21728; HEK293 T-REx D1 cells, calcium flux, agonist mode; activation, % at 2 µM; actives 1% (n = 360,000); further: 0% is about no effect
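Inducible HEK293 T-REx D1 cells, force-coupled to calcium signalling, were plated at 4000 cells/well with tetracycline and held overnight at 30 C. After no-wash calcium dye loading, compound-evoked calcium rise over 180 s flagged agonists.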
Active calls of the source: *. This is a sample that favours compounds with a hit; in the whole collection about 4.6% have one here. Unless noted, no stated cut-off is given here; in the data, active means activation above about 30%; inactive means the rest.

What do the screens show for `S=c1sc2c(Cl)ncnc2n1-c1ccccc1`?
D1 potentiator: -12.2; TRHR PAM: -2.0; TRHR agonist: 1.7; D1 antag: -44.1*; D1 agonist: 2.4

What do the screens show for `CCO[C@H]1OC(C(=O)NC2CC2)=C[C@@H](c2ccc(Br)cc2)[C@@H]1CCCO`?
D1 potentiator: -6.2; TRHR PAM: 1.2; TRHR agonist: -0.6; D1 antag: -58.8*; D1 agonist: -0.1

What do the screens show for `CC(=O)Nc1ccccc1-c1nc2ccccc2n(C(C)C(=O)c2ccc(C)c(C)c2)c1=O` (configuration not stated)?
D1 potentiator: -0.6; TRHR PAM: -4.9; TRHR agonist: -1.0; D1 antag: -3.0; D1 agonist: 50.7*

Results for CCOc1cc(/C=N/NC(=O)c2nn(C)cc2Br)ccc1OCc1ccccc1Cl ?
D1 potentiator: -2.2; TRHR PAM: 1.6; TRHR agonist: -0.7; D1 antag: 7.4; D1 agonist: 2.9

What do the screens show for `COC(=O)C1=C(C)NC(c2c(O)ccc3ccccc23)C(C(=O)OC)=C1C` (configuration not stated)?
D1 potentiator: -0.7; TRHR PAM: 8.6; TRHR agonist: 0.6; D1 antag: 3.6; D1 agonist: 2.5

What do the screens show for `CCN(CC)C(=O)Cn1c(SCCOc2ccc(Cl)cc2)nc2ccccc21`?
D1 potentiator: 0.3; TRHR PAM: -4.0; TRHR agonist: 0.2; D1 antag: -7.0; D1 agonist: 3.1

What do the screens show for `Cc1ccc(NC(=S)NCc2ccccc2)cc1[N+](=O)[O-]`?
D1 potentiator: -8.2; TRHR PAM: -5.6; TRHR agonist: 0.5; D1 antag: -21.2; D1 agonist: 23.4

What do the screens show for `Cc1cc(C)cc(NS(=O)(=O)c2coc(C(N)=O)c2)c1`?
D1 potentiator: -6.2; TRHR PAM: 4.0; TRHR agonist: 0.4; D1 antag: -7.5; D1 agonist: 3.8

What do the screens show for `COCCNC(=O)CCCn1c(SCc2ccccc2C)nc2c(sc3ccccc32)c1=O`?
D1 potentiator: -3.9; TRHR PAM: 11.8; TRHR agonist: -0.3; D1 antag: -1.7; D1 agonist: 15.5

Results for Cc1cc(C(=O)NC2CCCCC2C)c2ccccc2n1 (configuration not stated) ?
D1 potentiator: 1.5; TRHR PAM: -1.9; TRHR agonist: 0.0; D1 antag: 13.7; D1 agonist: 2.4

What do the screens show for `O=C(N1CCOCC1)C12CC3CC(C1)CC(n1cnc(Cl)n1)(C3)C2`?
D1 potentiator: -1.9; TRHR PAM: 32.5*; TRHR agonist: -0.1; D1 antag: -3.4; D1 agonist: 2.0

Results for COc1cc(/C=N/NC(=O)CC2(C)OCCCO2)ccc1OCc1ccc(Cl)cc1Cl ?
D1 potentiator: -2.1; TRHR PAM: 0.7; TRHR agonist: 1.0; D1 antag: 0.3; D1 agonist: 10.2

Results for O=C(CCCCn1c(=O)c2ccccc2n(CC(=O)Nc2ccc(F)cc2F)c1=O)NCCc1ccccc1 ?
D1 potentiator: 2.6; TRHR PAM: -4.9; TRHR agonist: -0.2; D1 antag: -38.3*; D1 agonist: -1.2

What do the screens show for `O=C(Nc1nc(-c2ccc(F)cc2)cs1)C1CCN(C(=O)c2ccc(F)cc2)CC1`?
D1 potentiator: -4.7; TRHR PAM: -4.5; TRHR agonist: -0.4; D1 antag: -40.2*; D1 agonist: 9.7

How did CNC(=O)c1c(NC(=O)c2ccc(S(=O)(=O)N3CC(C)OC(C)C3)cc2)sc2c1CCN(C(C)C)C2 (configuration not stated) do in these assays?
D1 potentiator: -5.3; TRHR PAM: 4.7; TRHR agonist: 2.1; D1 antag: 12.8; D1 agonist: 6.0

Results for COc1ccc(C2/C(=C(/O)c3ccc(C)cc3)C(=O)C(=O)N2CCCN2CCOCC2)cc1 (configuration not stated) ?
D1 potentiator: 37.3*; TRHR PAM: -9.0; TRHR agonist: 0.4; D1 antag: -25.4; D1 agonist: -0.2

Results for COc1ccc(CNC(=O)CN(c2ccccc2OC)S(=O)(=O)c2ccc(C)cc2)cc1 ?
D1 potentiator: 0.4; TRHR PAM: -0.5; TRHR agonist: 0.3; D1 antag: -32.1*; D1 agonist: 43.7*

Screens as filed in PubChem.
